Only some compounds are listed: those with a hit (about 3.5% of all), similar ones and a draw of the others.
MITF primary: MITF inhibitors, primary screen, biochemical, AlphaScreen, human. 650,000 compounds, 0.91% hits. Microphthalmia-associated transcription factor (Homo sapiens), O75030. inhibition, % at 2.6 µM. AlphaScreen MITF homodimerization, bead proximity signal. AID 1259374, 2018; in the data active means inhibition above about 50%
FBW7 act: FBW7 E3 ligase activators, primary screen, biochemical, AlphaScreen, human. AlphaScreen FBW7–phospho-cyclin E peptide binding, activator screen. normalized activity (activation), % at 26.1 µM. 650,000 compounds, 0.13% hits; in the data active means normalized activity above about 1.9%;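 further: purified mutant Fbw7 with reduced substrate affinity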
Target sequence (Q969H0 whole entry, looked up): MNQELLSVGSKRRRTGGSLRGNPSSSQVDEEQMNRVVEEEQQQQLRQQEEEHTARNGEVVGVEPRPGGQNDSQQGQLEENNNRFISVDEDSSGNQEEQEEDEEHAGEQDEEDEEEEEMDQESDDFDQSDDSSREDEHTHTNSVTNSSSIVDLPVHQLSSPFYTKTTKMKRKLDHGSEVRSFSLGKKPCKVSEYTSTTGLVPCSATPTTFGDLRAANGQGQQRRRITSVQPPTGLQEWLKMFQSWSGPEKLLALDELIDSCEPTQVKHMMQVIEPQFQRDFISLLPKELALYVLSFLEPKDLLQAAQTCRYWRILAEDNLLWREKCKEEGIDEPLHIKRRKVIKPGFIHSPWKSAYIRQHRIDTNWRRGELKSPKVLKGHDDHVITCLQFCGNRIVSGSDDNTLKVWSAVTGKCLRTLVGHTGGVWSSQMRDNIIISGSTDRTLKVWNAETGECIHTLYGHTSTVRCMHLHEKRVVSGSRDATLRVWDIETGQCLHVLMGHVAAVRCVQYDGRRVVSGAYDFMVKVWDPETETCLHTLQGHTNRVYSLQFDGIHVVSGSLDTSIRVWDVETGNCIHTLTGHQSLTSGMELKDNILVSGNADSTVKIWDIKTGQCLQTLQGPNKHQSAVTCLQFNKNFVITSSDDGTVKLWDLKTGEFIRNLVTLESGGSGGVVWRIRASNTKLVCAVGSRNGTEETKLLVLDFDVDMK
GPR151 ag: activators of human GPR151, primary screen, cell-based, PathHunter beta-arrestin, luminescence; G-protein coupled receptor 151 (Homo sapiens), Q8TDV0; activation, % at 11.2 µM; 650,000 compounds, 1% hits; PathHunter beta-arrestin GPR151 cells; AID 1508602, 2020; in the data active means activation above about 4.9%
TEAD-YAP inh: TEAD-YAP interaction inhibition, primary screen, TEAD-YAP interaction inhibitor project, luminescence, HEK-TIYL cells; 640,000 compounds, 1.4% hits; inhibition, % at 9.12 µM; TEAD-Gal4/YAP UAS-luciferase luminescence; in the data active means inhibition above about 32%
Hits are given with their value; – = inactive.

SMILES	MITF primary	FBW7 act	GPR151 ag	TEAD-YAP inh
N=C1/C(=C/c2ccc([N+](=O)[O-])o2)C(=O)N=C2SC(c3ccco3)=NN12	90.5	–	–	–
Cc1cccc(CC(=O)N2CCC(n3nccc3NC(=O)C3CC3)CC2)c1	–	–	–	–
O=C(CSc1nc(-c2ccco2)cc(C(F)(F)F)n1)Nc1cccnc1	–	–	–	48.0
CC(C)(C)c1ccc(C(=O)Nc2nc3ccccc3s2)cc1	–	–	–	39
Cc1nn(C)c(C)c1-c1nc(NC2CCN(Cc3ccccc3)CC2)c2ncn(C(C)C)c2n1	–	–	–	72
CC1=CC2=NC(=O)/C(=C\c3cc(C)n(-c4cc(C)ccc4C)c3C)C(=N)N2O1	–	–	–	61
Oc1ccc(Nc2nccn3c(-c4ccc(F)cc4)cnc23)cc1	–	–	–	52.6
Cc1nc(SCc2nnc(-c3ccccc3)o2)c(C#N)c(C)c1C	–	–	–	92.1
C/C(=N\Nc1cccc(C(F)(F)F)c1)C1CC1	–	3.4	–	–
CCCN(CCC)C1=CC(=O)C(C)=CC1=O	65	–	–	–
COc1ccccc1OCCC(=O)OCC(=O)NC(=O)C1CCCCC1	–	–	–	–
COC(=O)c1ccccc1OCCOCCOc1cccc2cccnc12	–	–	–	–
COc1ccc2oc(=Nc3ccccc3)c(-c3nc4ccccc4[nH]3)cc2c1	–	–	–	–
Cc1cccc(C)c1N(CN1C(=O)c2ccccc2C1=O)CN1C(=O)c2ccccc2C1=O	–	–	–	–
Clc1nc(N2CCc3ccccc3C2)nc(N2CCc3ccccc3C2)n1	–	–	–	–
CO[C@H]1/C=C/O[C@@]2(C)Oc3c(C)c(O)c4c(O)c(c(/C=N\N5CCN(C)CC5)c(O)c4c3C2=O)NC(=O)/C(C)=C\C=C\C(C)[C@H](O)[C@@H](C)[C@@H](O)[C@@H](C)[C@@H](OC(C)=O)[C@@H]1C (stereo partly specified)	–	–	–	–
Cc1ccc(C2Nn3c(C)nnc3SC2C(=O)Nc2ccccc2C(F)(F)F)cc1 (stereo unspecified)	–	–	–	–
CCC(C)NC(=O)CCNC(=O)c1cn(-c2cccc(OC)c2)c(=O)c2ccccc12 (stereo unspecified)	–	–	–	–
O=C(CCN1C(=O)c2ccccc2C1=O)Nc1ccc2ccccc2c1	–	–	–	–
COc1ccc(/C=C/c2nc3ccccc3c(=O)[nH]2)cc1O	–	–	–	44.3
COc1ccc(Oc2nc3c(C)cccn3c(=O)c2/C=C(\C#N)C(=O)N2CCOCC2)cc1	–	–	–	–
COc1ccc(-c2cc(=O)c3ccc(O)cc3o2)cc1	–	–	–	55.7
Cn1c(SCC(=O)Nc2ccc(C(=O)O)cc2)nnc1-c1ccncc1	–	–	–	–
O=C(NCCc1nc(-c2ccccc2)cs1)C1CC(Cc2ccc3c(c2)OCO3)=NO1 (stereo unspecified)	–	–	–	–
Cc1ccc(Nc2nc(-c3c(C)nc4ncccn34)cs2)c(C)c1	–	–	–	52
SMILES	MITF primary	FBW7 act	GPR151 ag	TEAD-YAP inh
COc1ccc(/C=C/C(=O)NCCCN2CCC(N(C)C3CCCCC3C)CC2)cc1 (stereo unspecified)	–	–	–	–
Cc1ccc(-c2cc(C(=O)NN)[nH]n2)c(C)c1	–	–	–	43
COc1ccc(Nc2ccnc3c(-c4cccc(O)c4)cnn23)cn1	–	–	–	–
O=C(COc1ccc(Br)cc1)Nc1nccs1	–	–	–	35
Cc1ccc(-c2nc(CSCC(=O)N3CCN(c4ccccn4)CC3)c(C)o2)cc1	–	–	–	40
Cc1nnc(NC(=O)c2cc(Cl)cc(Cl)c2I)s1	–	–	–	–
CC(O)CNC(=O)c1cccc([N+](=O)[O-])c1 (stereo unspecified)	–	–	–	–
CCCCc1c(O)nc(Nc2nc(C)c3cc(C)c(C)cc3n2)[nH]c1=O	–	–	–	–
C=CCn1c(Cl)c(C=O)s/c1=N\S(=O)(=O)c1cccs1	–	–	–	60
COC(=O)c1cc(COC(=O)c2cccc(S(=O)(=O)NCc3ccccc3)c2)oc1C	–	–	–	–
Brc1ccc(-c2cn3c4ccccc4nc3n2CCCNC2CCCCC2)cc1	–	6.2	–	–
Cc1nc(C)n(CC(=O)NCC2Cc3cc(Cl)cc(-c4ccc5[nH]ccc5c4)c3O2)n1 (stereo unspecified)	–	–	–	–
Cc1[nH]ncc1-c1ccc(NC(=O)C2COc3ccccc3C2)cc1 (stereo unspecified)	–	–	–	41.4
CCOC(=O)C(C)N1C(=O)S/C(=C/c2ccc(Oc3ccc([N+](=O)[O-])cn3)cc2)C1=O (stereo unspecified)	–	–	–	–
O=C(Nc1ccc(O)c(-c2nc3ccccc3s2)c1)C1CC1	–	–	–	–
COC(=O)c1ccccc1NS(=O)(=O)c1cc(Br)cc2c1N(C(C)=O)CC2	–	–	–	–
CCn1nnc(NC(=O)c2ccccc2Cl)n1	–	–	–	–
COc1ccc(C2(CNC=O)CCCC2)cc1OC	–	–	–	–
CCOC(=O)CCNC(=O)N1CCCC(CCC(=O)N(C)CCc2ccccn2)C1 (stereo unspecified)	–	–	–	–
CCC(C)NC(=O)CSc1nc(NCCc2ccc(OC)c(OC)c2)c2ccccc2n1 (stereo unspecified)	–	–	–	–
O=C1CCCN1CCCNc1cc(Nc2ccc(-n3ccnc3)cc2)ncn1	–	–	–	–
Cc1ncn(-c2ccc(Nc3ncc4cccc(-n5cccn5)c4n3)cc2)n1	–	–	–	43
COc1cccc(Cn2c(=S)[nH]c3ncccc3c2=O)c1	–	–	–	–
CC1CCCCC1NC(=O)CN1C(=O)/C(=C\c2ccccc2)Oc2ccccc21 (stereo unspecified)	–	–	–	–
COc1ccc(N2C(N)=C(C#N)C(c3ccc(OC)c(OC)c3)C3=C2CCCC3=O)cc1 (stereo unspecified)	–	–	–	62
SMILES	MITF primary	FBW7 act	GPR151 ag	TEAD-YAP inh
COc1ccc(CNC(=O)CCSCc2ccc(Cl)cc2)cc1	–	–	–	–
CC(=O)N(C1=C(N(C)C)C(=O)c2ccccc2C1=O)c1ccc(Cl)cc1	–	–	–	73
COc1ccc(Br)c(C(=O)N/C(=C/c2cccc([N+](=O)[O-])c2)C(=O)Nc2cc(Cl)ccc2C)c1	–	–	–	–
COc1ccc(CCNc2cc(C)nc(Nc3ccc(N4CCOCC4)cc3)n2)cc1	–	–	–	60
CNC(=O)c1ccccc1Nc1cc(Nc2ccc(N3CCOCC3)cn2)ncc1C(F)(F)F	–	–	–	86
O=C(O)CCCN1C(=O)/C(=C\c2ccc(O)cc2)SC1=S	–	–	–	66.5
CC(C)n1cnc2c(NC3CC3)nc(N3CCN(c4ccccn4)CC3)nc21	–	–	–	35.3
NC(CC(=O)NC(c1ccccc1)(c1ccccc1)c1ccccc1)C(=O)O (stereo unspecified)	–	–	–	–
O=C(CCCCn1c(=O)c2ccccc2n(Cc2ccccc2)c1=O)NCc1cccs1	–	–	–	38
O=[N+]([O-])c1ccc(N=Nc2ccc(O)cc2)c([N+](=O)[O-])c1	–	–	–	–
COc1ccc(C(=O)c2ccc(Br)c([N+](=O)[O-])c2)cc1	–	–	–	64
OCC1CCCN1c1cc(NCCc2ccc(O)cc2)ncn1 (stereo unspecified)	–	–	–	48
O=c1c2ccccc2nc(SCc2ccc(Cl)cc2)n1Cc1ccc2c(c1)OCO2	–	–	–	–
COc1ccc(CCNC(=O)CSc2ccc3nc(-c4ccccc4)cn3n2)cc1OC	–	–	–	–
Oc1ccc(C2=Nn3c(nnc3-c3cccc(F)c3)SC2)cc1O	–	–	–	61
COc1cccc(C(=O)N2CCN(c3cccc(C)c3C)CC2)c1	–	–	–	32.8
